Holding throughout (test): DAPPL (digital affinity profiling via proximity ligation, sequencing); 10 mM Tris-HCl pH 7.5, 50 mM NaCl, 1 mM DTT, 4% glycerol, room temperature, 30 min; GST-TFs on glutathione beads, 16-mer random dsDNA library, 0.1% formaldehyde crosslink after washing; high values mean tight binding
One experiment has as its target T1, FLI1 (Homo sapiens, UniProt Q01543 1-452).
T1 sequence: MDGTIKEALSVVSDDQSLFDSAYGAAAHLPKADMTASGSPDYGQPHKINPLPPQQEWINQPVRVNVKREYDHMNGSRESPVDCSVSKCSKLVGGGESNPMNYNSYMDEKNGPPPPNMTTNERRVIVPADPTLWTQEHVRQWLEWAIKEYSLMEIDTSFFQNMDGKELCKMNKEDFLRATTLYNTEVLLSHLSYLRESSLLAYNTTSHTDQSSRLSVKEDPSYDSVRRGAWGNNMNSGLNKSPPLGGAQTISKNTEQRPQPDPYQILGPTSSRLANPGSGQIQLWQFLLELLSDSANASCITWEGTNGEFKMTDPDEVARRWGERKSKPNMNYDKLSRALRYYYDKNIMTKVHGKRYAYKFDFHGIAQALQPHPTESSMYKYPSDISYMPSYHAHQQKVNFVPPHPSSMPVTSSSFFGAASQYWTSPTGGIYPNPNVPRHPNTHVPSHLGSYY
As to conditions: protein: recombinant; tags: N-terminal GST; dsDNA, one strand shown. In a few lines:
(§1)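 The binding signal reported is, for every hexamer, its read frequency for a factor over its read frequency for the tag-only sample. Reads came from pools of yeast-expressed, GST-fused human transcription factors on glutathione beads, barcoded with DNA and mixed with that sample, which were incubated with 200 nmole of a random double-stranded 16-mer DNA library in Tris/NaCl/DTT/glycerol buffer at room temperature for 30 min. After washing, the pools were crosslinked with 0.1% formaldehyde, proximity-ligated with BsaI/T4 ligase for 1 h at 37 °C, PCR-amplified and sequenced on an Illumina NextSeq500.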

In the next experiment the target is T2, ELK1 (Homo sapiens, UniProt P19419 1-428).
T2 sequence: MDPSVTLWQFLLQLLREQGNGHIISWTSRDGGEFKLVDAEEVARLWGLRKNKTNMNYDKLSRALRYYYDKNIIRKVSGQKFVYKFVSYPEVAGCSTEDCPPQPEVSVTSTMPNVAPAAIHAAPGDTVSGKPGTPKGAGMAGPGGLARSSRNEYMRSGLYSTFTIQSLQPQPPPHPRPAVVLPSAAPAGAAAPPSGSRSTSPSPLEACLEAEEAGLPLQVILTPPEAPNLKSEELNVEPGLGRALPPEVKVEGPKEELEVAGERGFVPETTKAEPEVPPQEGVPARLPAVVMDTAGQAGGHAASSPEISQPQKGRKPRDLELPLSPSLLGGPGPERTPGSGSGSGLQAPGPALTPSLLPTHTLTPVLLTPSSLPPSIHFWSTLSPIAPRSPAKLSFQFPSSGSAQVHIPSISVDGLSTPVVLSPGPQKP
The note with it: protein: recombinant; tags: N-terminal GST; dsDNA, one strand shown. The method in brief: as §1

A further experiment addresses T3, GABPA (Homo sapiens, UniProt Q06546 1-454).
T3 sequence: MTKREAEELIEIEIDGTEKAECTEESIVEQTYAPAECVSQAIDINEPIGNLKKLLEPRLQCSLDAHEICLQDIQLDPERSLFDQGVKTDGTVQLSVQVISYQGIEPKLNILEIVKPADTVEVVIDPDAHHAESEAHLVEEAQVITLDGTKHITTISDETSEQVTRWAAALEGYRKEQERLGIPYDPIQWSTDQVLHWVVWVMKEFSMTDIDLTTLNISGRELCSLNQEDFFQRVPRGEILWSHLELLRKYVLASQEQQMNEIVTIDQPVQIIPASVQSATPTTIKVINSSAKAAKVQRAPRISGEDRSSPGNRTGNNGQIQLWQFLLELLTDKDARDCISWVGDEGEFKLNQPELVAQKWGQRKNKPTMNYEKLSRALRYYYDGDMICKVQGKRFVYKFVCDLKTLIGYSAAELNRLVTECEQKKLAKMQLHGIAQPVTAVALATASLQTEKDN
The note with it: protein: recombinant; tags: N-terminal GST; dsDNA, one strand shown. The method in brief:
as §1

A further experiment deals with T4, ERG (Homo sapiens, UniProt P11308 1-479).
T4 sequence: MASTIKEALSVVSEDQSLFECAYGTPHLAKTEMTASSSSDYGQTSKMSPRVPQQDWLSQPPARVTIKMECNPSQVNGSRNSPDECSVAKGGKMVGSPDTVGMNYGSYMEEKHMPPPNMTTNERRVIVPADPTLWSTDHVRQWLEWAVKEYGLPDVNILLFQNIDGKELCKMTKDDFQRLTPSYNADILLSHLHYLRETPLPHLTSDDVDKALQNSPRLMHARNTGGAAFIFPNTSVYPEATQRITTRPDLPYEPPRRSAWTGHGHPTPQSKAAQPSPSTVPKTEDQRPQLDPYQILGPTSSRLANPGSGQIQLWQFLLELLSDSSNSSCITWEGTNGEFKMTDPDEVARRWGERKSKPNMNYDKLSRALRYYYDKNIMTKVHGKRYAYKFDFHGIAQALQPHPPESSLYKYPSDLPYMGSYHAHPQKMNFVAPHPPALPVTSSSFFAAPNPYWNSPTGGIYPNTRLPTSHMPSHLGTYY
As to conditions: protein: recombinant; tags: N-terminal GST; dsDNA, one strand shown. In a few lines: as §1

The target in another experiment is ELF1 (Homo sapiens, UniProt P32519 1-619). The note with it: protein: recombinant; tags: N-terminal GST; dsDNA, one strand shown. The method in brief:
as §1

The next experiment has as its target T5, EHF (Homo sapiens, UniProt Q9NZC4 1-300).
T5 sequence: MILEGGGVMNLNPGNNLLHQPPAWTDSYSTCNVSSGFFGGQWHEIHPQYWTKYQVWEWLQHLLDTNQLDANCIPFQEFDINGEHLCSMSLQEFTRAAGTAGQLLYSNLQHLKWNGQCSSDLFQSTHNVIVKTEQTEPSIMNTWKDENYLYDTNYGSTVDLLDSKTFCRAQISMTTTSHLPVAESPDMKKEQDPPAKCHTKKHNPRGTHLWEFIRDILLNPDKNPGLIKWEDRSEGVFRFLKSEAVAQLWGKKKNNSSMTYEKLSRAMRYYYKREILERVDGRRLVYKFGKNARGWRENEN
As to conditions: protein: recombinant; tags: N-terminal GST; dsDNA, one strand shown. The method in brief:
as §1

The target in a further experiment is SPI1 (Homo sapiens, UniProt P17947 1-270). The note with it: protein: recombinant; tags: N-terminal GST; dsDNA, one strand shown. In a few lines:
as §1

In the next experiment the target is SPIB (Homo sapiens, UniProt Q01892 1-262). As to conditions: protein: recombinant; tags: N-terminal GST; dsDNA, one strand shown. In a few lines: as §1
Sequence of SPIB (Q01892 whole entry): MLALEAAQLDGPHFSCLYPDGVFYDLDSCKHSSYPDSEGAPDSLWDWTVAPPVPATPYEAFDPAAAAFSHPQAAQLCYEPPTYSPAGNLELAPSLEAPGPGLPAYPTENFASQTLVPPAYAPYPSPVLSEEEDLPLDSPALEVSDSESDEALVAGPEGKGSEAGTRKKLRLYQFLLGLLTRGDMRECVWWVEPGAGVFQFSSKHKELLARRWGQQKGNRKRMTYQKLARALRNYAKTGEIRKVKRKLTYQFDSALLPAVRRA
A further experiment concerns the target T6, ELK3 (Homo sapiens, UniProt P41970 1-407).
T6 sequence: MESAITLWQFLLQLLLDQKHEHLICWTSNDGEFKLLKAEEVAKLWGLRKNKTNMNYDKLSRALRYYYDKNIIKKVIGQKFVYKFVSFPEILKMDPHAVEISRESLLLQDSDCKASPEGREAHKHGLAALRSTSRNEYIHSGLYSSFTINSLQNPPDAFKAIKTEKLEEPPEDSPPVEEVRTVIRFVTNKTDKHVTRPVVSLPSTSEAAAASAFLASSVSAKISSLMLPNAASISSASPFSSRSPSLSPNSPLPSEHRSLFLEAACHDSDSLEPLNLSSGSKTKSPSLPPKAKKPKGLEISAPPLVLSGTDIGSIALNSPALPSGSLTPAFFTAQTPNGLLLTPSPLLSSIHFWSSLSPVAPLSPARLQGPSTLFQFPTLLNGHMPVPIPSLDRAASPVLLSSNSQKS
The note with it: protein: recombinant; tags: N-terminal GST; dsDNA, one strand shown. The method in brief:
as §1

A further experiment addresses T7, FEV (Homo sapiens, UniProt Q99581 1-238).
T7 sequence: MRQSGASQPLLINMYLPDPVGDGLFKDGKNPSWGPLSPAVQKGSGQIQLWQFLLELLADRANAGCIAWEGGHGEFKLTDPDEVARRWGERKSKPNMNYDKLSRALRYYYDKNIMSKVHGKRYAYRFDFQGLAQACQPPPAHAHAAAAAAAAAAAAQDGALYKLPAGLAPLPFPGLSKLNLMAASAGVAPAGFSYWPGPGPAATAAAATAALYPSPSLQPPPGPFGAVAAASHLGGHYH
The note with it: protein: recombinant; tags: N-terminal GST; dsDNA, one strand shown. The method in brief: as §1

Another experiment addresses ETV5 (Homo sapiens, UniProt P41161 1-510). The note with it: protein: recombinant; tags: N-terminal GST; dsDNA, one strand shown. In a few lines: as §1
For a further experiment, the target named is HSF1 (Homo sapiens, UniProt Q00613 1-529). As to conditions: protein: recombinant; tags: N-terminal GST; chain copies: 3; dsDNA, one strand shown. The method in brief: as §1
Sequence of HSF1 (Q00613 whole entry): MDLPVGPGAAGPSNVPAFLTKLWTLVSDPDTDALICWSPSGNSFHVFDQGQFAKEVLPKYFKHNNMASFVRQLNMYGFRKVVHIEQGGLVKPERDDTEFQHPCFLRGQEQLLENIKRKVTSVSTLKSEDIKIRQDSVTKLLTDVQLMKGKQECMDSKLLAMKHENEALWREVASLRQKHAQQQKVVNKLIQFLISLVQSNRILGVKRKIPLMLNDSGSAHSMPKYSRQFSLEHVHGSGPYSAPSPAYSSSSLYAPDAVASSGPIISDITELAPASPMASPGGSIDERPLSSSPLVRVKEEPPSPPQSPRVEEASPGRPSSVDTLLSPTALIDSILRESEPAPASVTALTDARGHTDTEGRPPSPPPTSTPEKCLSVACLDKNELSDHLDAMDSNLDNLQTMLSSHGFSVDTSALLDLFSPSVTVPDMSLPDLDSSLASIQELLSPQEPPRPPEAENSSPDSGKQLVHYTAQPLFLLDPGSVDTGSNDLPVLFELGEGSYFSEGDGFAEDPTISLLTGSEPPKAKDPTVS
A further experiment addresses T8, SPIC (Homo sapiens, UniProt Q8N5J4 1-248).
T8 sequence: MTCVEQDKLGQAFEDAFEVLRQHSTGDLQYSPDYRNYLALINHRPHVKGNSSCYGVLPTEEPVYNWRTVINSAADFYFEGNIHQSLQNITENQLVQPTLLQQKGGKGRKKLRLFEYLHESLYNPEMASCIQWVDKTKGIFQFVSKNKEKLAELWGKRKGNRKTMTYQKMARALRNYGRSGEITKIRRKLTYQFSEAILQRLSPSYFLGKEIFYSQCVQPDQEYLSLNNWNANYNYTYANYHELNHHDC
The note with it: protein: recombinant; tags: N-terminal GST; dsDNA, one strand shown. In a few lines:
as §1

Another experiment has as its target ELF4 (Homo sapiens, UniProt Q99607 1-663). The note with it: protein: recombinant; tags: N-terminal GST; dsDNA, one strand shown. In a few lines: as §1
Another experiment deals with T9, ELK4 (Homo sapiens, UniProt P28324-2 1-405).
T9 sequence: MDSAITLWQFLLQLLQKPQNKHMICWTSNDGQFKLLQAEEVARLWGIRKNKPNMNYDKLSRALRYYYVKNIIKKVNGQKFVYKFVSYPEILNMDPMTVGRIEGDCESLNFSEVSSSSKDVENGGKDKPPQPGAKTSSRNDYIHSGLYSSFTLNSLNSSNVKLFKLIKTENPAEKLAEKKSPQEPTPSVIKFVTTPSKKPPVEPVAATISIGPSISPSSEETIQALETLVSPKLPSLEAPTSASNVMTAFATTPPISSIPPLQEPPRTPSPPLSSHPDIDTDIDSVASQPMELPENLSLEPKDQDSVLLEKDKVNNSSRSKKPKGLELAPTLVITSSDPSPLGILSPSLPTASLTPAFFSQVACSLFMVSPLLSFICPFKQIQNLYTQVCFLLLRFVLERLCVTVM
As to conditions: protein: recombinant; tags: N-terminal GST; dsDNA, one strand shown. The method in brief: as §1

In a further experiment the target is T10, ELF3 (Homo sapiens, UniProt P78545 1-371).
T10 sequence: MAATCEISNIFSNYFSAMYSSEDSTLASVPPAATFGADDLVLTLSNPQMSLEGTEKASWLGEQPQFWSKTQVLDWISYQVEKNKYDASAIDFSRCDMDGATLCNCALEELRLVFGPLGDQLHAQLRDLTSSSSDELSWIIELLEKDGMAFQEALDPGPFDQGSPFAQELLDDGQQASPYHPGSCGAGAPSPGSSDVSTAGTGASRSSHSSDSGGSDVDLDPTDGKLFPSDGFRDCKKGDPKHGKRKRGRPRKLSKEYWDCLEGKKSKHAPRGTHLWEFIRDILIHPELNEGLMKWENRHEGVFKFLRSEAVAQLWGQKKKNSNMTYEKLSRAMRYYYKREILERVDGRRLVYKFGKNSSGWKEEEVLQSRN
The note with it: protein: recombinant; tags: N-terminal GST; dsDNA, one strand shown. In a few lines: as §1

For another experiment, the target named is CRX (Homo sapiens, UniProt O43186 1-299). As to conditions: protein: recombinant; tags: N-terminal GST; dsDNA, one strand shown. In a few lines: as §1
Sequence of CRX (O43186 whole entry): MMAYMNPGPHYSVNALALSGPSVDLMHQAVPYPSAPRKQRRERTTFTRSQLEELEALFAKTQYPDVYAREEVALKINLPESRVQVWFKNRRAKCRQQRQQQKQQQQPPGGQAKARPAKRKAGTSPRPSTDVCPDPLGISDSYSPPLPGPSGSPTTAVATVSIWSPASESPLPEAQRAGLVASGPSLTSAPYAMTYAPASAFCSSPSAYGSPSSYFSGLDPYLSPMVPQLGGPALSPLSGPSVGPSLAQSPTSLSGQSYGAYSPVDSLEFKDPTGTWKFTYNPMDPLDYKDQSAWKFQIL
A further experiment has as its target ETV1 (Homo sapiens, UniProt P50549 1-477). As to conditions: protein: recombinant; tags: N-terminal GST; dsDNA, one strand shown. In a few lines:
as §1

Sequence of ETV5 (P41161 whole entry): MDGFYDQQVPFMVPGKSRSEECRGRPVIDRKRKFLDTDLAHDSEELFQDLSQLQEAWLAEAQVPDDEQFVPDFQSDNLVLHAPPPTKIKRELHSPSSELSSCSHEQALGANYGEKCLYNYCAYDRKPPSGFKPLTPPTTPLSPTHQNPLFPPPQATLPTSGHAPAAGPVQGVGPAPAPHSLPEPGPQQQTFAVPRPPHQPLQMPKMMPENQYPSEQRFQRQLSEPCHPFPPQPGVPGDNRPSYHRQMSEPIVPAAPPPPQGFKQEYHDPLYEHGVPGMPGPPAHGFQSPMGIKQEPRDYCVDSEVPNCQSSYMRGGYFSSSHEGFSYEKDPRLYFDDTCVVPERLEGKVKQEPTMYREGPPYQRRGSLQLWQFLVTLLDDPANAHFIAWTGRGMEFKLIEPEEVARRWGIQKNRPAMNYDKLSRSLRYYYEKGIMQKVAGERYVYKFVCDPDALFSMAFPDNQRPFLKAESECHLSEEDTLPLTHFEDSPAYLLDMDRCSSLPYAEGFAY
Sequence of ELF1 (P32519 whole entry): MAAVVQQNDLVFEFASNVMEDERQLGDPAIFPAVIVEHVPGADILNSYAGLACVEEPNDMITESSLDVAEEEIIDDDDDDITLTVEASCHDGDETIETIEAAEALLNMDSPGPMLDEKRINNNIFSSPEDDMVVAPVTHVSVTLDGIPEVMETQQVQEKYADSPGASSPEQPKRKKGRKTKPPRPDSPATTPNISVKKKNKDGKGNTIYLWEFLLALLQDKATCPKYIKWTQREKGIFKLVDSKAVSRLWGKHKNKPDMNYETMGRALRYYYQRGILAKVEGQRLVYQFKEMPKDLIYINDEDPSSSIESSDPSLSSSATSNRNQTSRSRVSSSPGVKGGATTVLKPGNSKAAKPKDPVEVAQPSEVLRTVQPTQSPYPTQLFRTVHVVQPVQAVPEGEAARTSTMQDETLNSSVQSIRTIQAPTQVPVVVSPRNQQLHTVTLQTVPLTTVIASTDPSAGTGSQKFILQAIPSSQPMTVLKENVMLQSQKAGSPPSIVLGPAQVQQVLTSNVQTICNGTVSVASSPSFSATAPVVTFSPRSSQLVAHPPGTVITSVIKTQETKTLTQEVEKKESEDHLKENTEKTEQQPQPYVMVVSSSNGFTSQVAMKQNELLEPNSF
Sequence of ELF4 (Q99607 whole entry): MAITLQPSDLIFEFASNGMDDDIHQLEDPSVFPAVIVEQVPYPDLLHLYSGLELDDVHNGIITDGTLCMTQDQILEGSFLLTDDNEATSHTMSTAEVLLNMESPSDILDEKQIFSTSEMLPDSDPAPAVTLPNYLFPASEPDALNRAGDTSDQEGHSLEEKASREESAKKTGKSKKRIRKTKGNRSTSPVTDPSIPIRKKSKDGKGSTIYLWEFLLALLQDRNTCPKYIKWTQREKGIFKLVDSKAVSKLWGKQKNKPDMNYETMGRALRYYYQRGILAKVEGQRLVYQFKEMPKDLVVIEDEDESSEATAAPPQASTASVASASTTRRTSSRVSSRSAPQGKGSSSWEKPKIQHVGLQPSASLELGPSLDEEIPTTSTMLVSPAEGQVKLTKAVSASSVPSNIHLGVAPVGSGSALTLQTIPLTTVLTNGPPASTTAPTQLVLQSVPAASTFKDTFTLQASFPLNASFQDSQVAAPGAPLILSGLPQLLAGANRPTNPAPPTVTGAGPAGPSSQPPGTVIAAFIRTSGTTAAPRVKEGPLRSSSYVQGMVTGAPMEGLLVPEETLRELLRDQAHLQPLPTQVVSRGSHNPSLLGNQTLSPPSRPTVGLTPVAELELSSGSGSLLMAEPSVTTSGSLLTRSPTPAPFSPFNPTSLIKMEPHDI
Sequence of ETV1 (P50549 whole entry): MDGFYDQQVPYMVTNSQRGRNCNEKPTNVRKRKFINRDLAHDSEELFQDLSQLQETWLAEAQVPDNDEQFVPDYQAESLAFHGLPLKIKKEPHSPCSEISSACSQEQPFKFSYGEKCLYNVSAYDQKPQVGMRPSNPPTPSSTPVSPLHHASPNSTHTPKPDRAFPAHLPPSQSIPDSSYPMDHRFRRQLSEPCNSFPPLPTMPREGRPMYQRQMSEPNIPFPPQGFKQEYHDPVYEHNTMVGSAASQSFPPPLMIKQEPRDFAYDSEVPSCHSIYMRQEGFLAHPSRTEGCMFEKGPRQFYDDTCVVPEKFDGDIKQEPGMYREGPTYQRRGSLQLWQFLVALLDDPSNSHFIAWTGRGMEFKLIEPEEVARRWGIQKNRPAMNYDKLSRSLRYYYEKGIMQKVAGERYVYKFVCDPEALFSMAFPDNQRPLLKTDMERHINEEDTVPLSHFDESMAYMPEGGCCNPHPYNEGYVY

Consider ATAAAG, for which the binding signal with FLI1 was 1.01 fold enrichment (6-mer frequency, TF over GST control); with ELK1, 1.01 fold enrichment (6-mer frequency, TF over GST control); with GABPA it was 1.05 fold enrichment (6-mer frequency, TF over GST control); with ERG it was 1.12 fold enrichment (6-mer frequency, TF over GST control); in the experiment with ELF1, 1.06 fold enrichment (6-mer frequency, TF over GST control); in the experiment with EHF, 1.11 fold enrichment (6-mer frequency, TF over GST control). Moreover, the binding signal with SPI1 was 1.21 fold enrichment (6-mer frequency, TF over GST control); with SPIB it was 1.1 fold enrichment (6-mer frequency, TF over GST control); with ELK3, 1.12 fold enrichment (6-mer frequency, TF over GST control); with FEV, 1.04 fold enrichment (6-mer frequency, TF over GST control); with ETV5, 1.03 fold enrichment (6-mer frequency, TF over GST control); with HSF1 it was 1.27 fold enrichment (6-mer frequency, TF over GST control). Besides, the binding signal with SPIC is 1.09 fold enrichment (6-mer frequency, TF over GST control); with ELF4, 1.08 fold enrichment (6-mer frequency, TF over GST control); with ELK4, 1.16 fold enrichment (6-mer frequency, TF over GST control); with ELF3, 1.02 fold enrichment (6-mer frequency, TF over GST control); in the experiment with CRX it was 1.53 fold enrichment (6-mer frequency, TF over GST control); in the experiment with ETV1, 1.04 fold enrichment (6-mer frequency, TF over GST control).

The values are drawn from publication PMC7862700, “An all-to-all approach to the identification of sequence-specific readers for epigenetic DNA modifications on cytosine”.
